Holding throughout (test): PBM; 200 nM protein, PBS
What all share (conditions): dsDNA, one strand shown

Assay [1] addresses HOXB9 (Homo sapiens, UniProt P17482 171-250, T197M).
For assay [2], the target named is HOXA4 (Homo sapiens, UniProt Q00056 201-287, W262R).
For the next assay, the target named is T1, VENTX (Homo sapiens, UniProt O95231 78-163).
T1 sequence: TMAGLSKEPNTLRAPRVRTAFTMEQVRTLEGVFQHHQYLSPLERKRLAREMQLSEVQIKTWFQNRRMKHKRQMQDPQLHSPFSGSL

Assay [3] concerns the target HOXA7 (Homo sapiens, UniProt P31268 116-202).
Assay [4] concerns the target HOXB6 (Homo sapiens, UniProt P17509 132-218, K202E).
In assay [5] the target is HOXA4 (Homo sapiens, UniProt Q00056 201-287).
Chain of HOXA4 (Homo sapiens, UniProt Q00056 201-287) (Q00056 201-287): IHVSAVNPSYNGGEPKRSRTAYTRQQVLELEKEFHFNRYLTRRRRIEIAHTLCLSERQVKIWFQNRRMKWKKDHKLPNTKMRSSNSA
A further assay concerns the target VAX1 (Homo sapiens, UniProt Q5SQQ9 86-172).
The target in the next assay is T2, PAX4 (Homo sapiens, UniProt O43316 9-242, R227W).
T2 sequence: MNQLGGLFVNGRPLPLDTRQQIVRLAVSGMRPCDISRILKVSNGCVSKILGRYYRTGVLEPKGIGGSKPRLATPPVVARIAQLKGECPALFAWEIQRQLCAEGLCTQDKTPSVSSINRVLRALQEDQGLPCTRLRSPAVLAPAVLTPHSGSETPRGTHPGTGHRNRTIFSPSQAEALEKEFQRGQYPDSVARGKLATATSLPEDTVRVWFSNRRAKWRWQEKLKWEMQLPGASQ

For assay [6], the target named is HOXA2 (Homo sapiens, UniProt O43364 129-215, Y150S).
Chain of HOXA2 (Homo sapiens, UniProt O43364 129-215, Y150S) (O43364 129-215 Y150S): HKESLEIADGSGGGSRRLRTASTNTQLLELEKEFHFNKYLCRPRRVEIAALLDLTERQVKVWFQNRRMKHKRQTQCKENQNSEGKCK
For assay [7], the target named is HOXA7 (Homo sapiens, UniProt P31268 116-202, W177C).
Chain of HOXA7 (Homo sapiens, UniProt P31268 116-202, W177C) (P31268 116-202 W177C): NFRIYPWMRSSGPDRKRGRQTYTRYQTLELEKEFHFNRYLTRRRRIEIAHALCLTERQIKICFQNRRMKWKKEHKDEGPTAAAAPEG
The target in assay [8] is HOXA2 (Homo sapiens, UniProt O43364 129-215).
Chain of HOXA2 (Homo sapiens, UniProt O43364 129-215) (O43364 129-215): as the sequence (O43364 129-215 Y150S) above, with S22Y counted along it
Assay [9] concerns the target HOXB6 (Homo sapiens, UniProt P17509 132-218).
Assay [10] has as its target HOXC10 (Homo sapiens, UniProt Q9NYD6 254-340, K271E).
Assay [11] addresses HOXC10 (Homo sapiens, UniProt Q9NYD6 254-340).
In assay [12] the target is HOXC9 (Homo sapiens, UniProt P31274 178-260, K195R).
Chain of HOXC9 (Homo sapiens, UniProt P31274 178-260, K195R) (P31274 178-260 K195R): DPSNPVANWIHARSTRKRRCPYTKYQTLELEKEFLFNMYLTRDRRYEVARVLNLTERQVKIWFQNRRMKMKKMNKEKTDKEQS
The target in assay [13] is HOXB9 (Homo sapiens, UniProt P17482 171-250).
Chain of HOXB9 (Homo sapiens, UniProt P17482 171-250) (P17482 171-250): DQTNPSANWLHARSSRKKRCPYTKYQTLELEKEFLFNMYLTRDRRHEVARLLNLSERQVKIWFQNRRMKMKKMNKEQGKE
The target in assay [14] is HOXC9 (Homo sapiens, UniProt P31274 178-260, R193K).
Chain of HOXC9 (Homo sapiens, UniProt P31274 178-260, R193K) (P31274 178-260 R193K): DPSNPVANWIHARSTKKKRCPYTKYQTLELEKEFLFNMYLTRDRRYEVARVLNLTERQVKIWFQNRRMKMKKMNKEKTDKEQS
For assay [15], the target named is HOXB9 (Homo sapiens, UniProt P17482 171-250, R186Q).
Chain of HOXB9 (Homo sapiens, UniProt P17482 171-250, R186Q) (P17482 171-250 R186Q): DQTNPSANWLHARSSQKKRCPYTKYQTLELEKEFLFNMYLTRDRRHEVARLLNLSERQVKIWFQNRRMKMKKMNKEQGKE
Assay [16] deals with HOXC9 (Homo sapiens, UniProt P31274 178-260).
Chain of HOXC9 (Homo sapiens, UniProt P31274 178-260) (P31274 178-260): as the sequence (P31274 178-260 R193K) above, with K16R counted along it
Assay [17] has as its target HOXC9 (Homo sapiens, UniProt P31274 178-260, R222W).

Chain of VAX1 (Q5SQQ9 86-172): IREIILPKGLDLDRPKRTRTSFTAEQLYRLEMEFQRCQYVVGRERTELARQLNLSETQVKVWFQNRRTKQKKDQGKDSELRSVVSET
Chain of HOXB9 (Homo sapiens, UniProt P17482 171-250, T197M) (P17482 171-250 T197M): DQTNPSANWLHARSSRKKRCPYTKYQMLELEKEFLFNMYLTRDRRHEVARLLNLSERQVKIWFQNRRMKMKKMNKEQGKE
Chain of HOXB6 (Homo sapiens, UniProt P17509 132-218) (P17509 132-218): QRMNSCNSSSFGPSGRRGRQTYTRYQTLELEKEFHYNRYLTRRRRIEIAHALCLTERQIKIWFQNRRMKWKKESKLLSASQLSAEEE
Chain of HOXB6 (Homo sapiens, UniProt P17509 132-218, K202E) (P17509 132-218 K202E): as the sequence (P17509 132-218) above, with K71E counted along it
Chain of HOXA7 (Homo sapiens, UniProt P31268 116-202) (P31268 116-202): as the sequence (P31268 116-202 W177C) above, with C62W counted along it
Chain of HOXA4 (Homo sapiens, UniProt Q00056 201-287, W262R) (Q00056 201-287 W262R): as the sequence (Q00056 201-287) above, with W62R counted along it
Chain of HOXC10 (Homo sapiens, UniProt Q9NYD6 254-340, K271E) (Q9NYD6 254-340 K271E): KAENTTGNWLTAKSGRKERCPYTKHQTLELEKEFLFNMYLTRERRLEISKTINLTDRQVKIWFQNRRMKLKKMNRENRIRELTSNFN
Chain of HOXC10 (Homo sapiens, UniProt Q9NYD6 254-340) (Q9NYD6 254-340): as the sequence (Q9NYD6 254-340 K271E) above, with E18K counted along it
Chain of HOXC9 (Homo sapiens, UniProt P31274 178-260, R222W) (P31274 178-260 R222W): as the sequence (P31274 178-260 R193K) above, with K16R, R45W counted along it

For AATTAACA, the binding signal in the assay with HOXB9 [1] is 9.97 upbm affinity estimate (log intensity, higher = more binding, comparable within an allelic series); with HOXA4 [2], 10.8 upbm affinity estimate (log intensity, higher = more binding, comparable within an allelic series); in the assay with VENTX it was 12.4 upbm affinity estimate (log intensity, higher = more binding, comparable within an allelic series); with HOXA7 [3], 11.3 upbm affinity estimate (log intensity, higher = more binding, comparable within an allelic series); with HOXB6 [4], 10 upbm affinity estimate (log intensity, higher = more binding, comparable within an allelic series); with HOXA4 [5], 13.7 upbm affinity estimate (log intensity, higher = more binding, comparable within an allelic series). For the same sequence, the binding signal with VAX1 was 12.9 upbm affinity estimate (log intensity, higher = more binding, comparable within an allelic series); in the assay with PAX4 it was 11.2 upbm affinity estimate (log intensity, higher = more binding, comparable within an allelic series); with HOXA2 [6] it was 11 upbm affinity estimate (log intensity, higher = more binding, comparable within an allelic series); with HOXA7 [7], 8.91 upbm affinity estimate (log intensity, higher = more binding, comparable within an allelic series); in the assay with HOXA2 [8] it was 12.2 upbm affinity estimate (log intensity, higher = more binding, comparable within an allelic series); in the assay with HOXB6 [9] it was 11.7 upbm affinity estimate (log intensity, higher = more binding, comparable within an allelic series).

With AACAATTA, the binding signal was 10.6 upbm affinity estimate (log intensity, higher = more binding, comparable within an allelic series) with HOXA4 [2]; 11.2 upbm affinity estimate (log intensity, higher = more binding, comparable within an allelic series) in the assay with HOXA7 [3]; 10 upbm affinity estimate (log intensity, higher = more binding, comparable within an allelic series) with HOXB6 [4]; 13.6 upbm affinity estimate (log intensity, higher = more binding, comparable within an allelic series) in the assay with HOXA4 [5]; 8.96 upbm affinity estimate (log intensity, higher = more binding, comparable within an allelic series) in the assay with HOXA7 [7].

Turning to GGCAGGCC, in the assay with PAX4, the binding signal is 9.12 upbm affinity estimate (log intensity, higher = more binding, comparable within an allelic series).

Take AGCAATTA: the binding signal was 9.96 upbm affinity estimate (log intensity, higher = more binding, comparable within an allelic series) with HOXB9 [1]; 10.5 upbm affinity estimate (log intensity, higher = more binding, comparable within an allelic series) with HOXA4 [2]; 12.4 upbm affinity estimate (log intensity, higher = more binding, comparable within an allelic series) with VENTX; 11.7 upbm affinity estimate (log intensity, higher = more binding, comparable within an allelic series) with HOXA7 [3]; 9.92 upbm affinity estimate (log intensity, higher = more binding, comparable within an allelic series) in the assay with HOXB6 [4]; 13.7 upbm affinity estimate (log intensity, higher = more binding, comparable within an allelic series) with HOXA4 [5]. For the same sequence, the binding signal was 11.8 upbm affinity estimate (log intensity, higher = more binding, comparable within an allelic series) with HOXC10 [10]; 12.9 upbm affinity estimate (log intensity, higher = more binding, comparable within an allelic series) with VAX1; 10.8 upbm affinity estimate (log intensity, higher = more binding, comparable within an allelic series) in the assay with HOXA2 [6]; 8.7 upbm affinity estimate (log intensity, higher = more binding, comparable within an allelic series) in the assay with HOXA7 [7]; 12.5 upbm affinity estimate (log intensity, higher = more binding, comparable within an allelic series) in the assay with HOXA2 [8]; 12 upbm affinity estimate (log intensity, higher = more binding, comparable within an allelic series) with HOXB6 [9].

Regarding CCCCGGCG, the binding signal in the assay with HOXA4 [2] is 9.68 upbm affinity estimate (log intensity, higher = more binding, comparable within an allelic series); in the assay with HOXC10 [11], 9.87 upbm affinity estimate (log intensity, higher = more binding, comparable within an allelic series); with HOXB6 [4] it was 9.01 upbm affinity estimate (log intensity, higher = more binding, comparable within an allelic series); in the assay with HOXA4 [5], 9.89 upbm affinity estimate (log intensity, higher = more binding, comparable within an allelic series); with HOXC10 [10] it was 10 upbm affinity estimate (log intensity, higher = more binding, comparable within an allelic series); with HOXB6 [9], 9 upbm affinity estimate (log intensity, higher = more binding, comparable within an allelic series).

In the case of AAATTAAT, the binding signal is 10.1 upbm affinity estimate (log intensity, higher = more binding, comparable within an allelic series) with HOXB9 [1]; 10.6 upbm affinity estimate (log intensity, higher = more binding, comparable within an allelic series) with HOXA4 [2]; 12.6 upbm affinity estimate (log intensity, higher = more binding, comparable within an allelic series) with HOXC9 [12]; 11.3 upbm affinity estimate (log intensity, higher = more binding, comparable within an allelic series) with HOXA7 [3]; 10.1 upbm affinity estimate (log intensity, higher = more binding, comparable within an allelic series) with HOXB6 [4]; 11.8 upbm affinity estimate (log intensity, higher = more binding, comparable within an allelic series) with HOXB9 [13]. Moreover, the binding signal with HOXC9 [14] was 12.5 upbm affinity estimate (log intensity, higher = more binding, comparable within an allelic series); with HOXA4 [5], 13.6 upbm affinity estimate (log intensity, higher = more binding, comparable within an allelic series); with VAX1 it was 12.7 upbm affinity estimate (log intensity, higher = more binding, comparable within an allelic series); with HOXB9 [15], 11.5 upbm affinity estimate (log intensity, higher = more binding, comparable within an allelic series); with PAX4 it was 11.1 upbm affinity estimate (log intensity, higher = more binding, comparable within an allelic series); with HOXA7 [7], 8.83 upbm affinity estimate (log intensity, higher = more binding, comparable within an allelic series). Moreover, the binding signal with HOXB6 [9] is 11.8 upbm affinity estimate (log intensity, higher = more binding, comparable within an allelic series).

Take GTCAATTA: the binding signal in the assay with HOXA4 [2] was 10.5 upbm affinity estimate (log intensity, higher = more binding, comparable within an allelic series); with HOXC9 [12] it was 11.9 upbm affinity estimate (log intensity, higher = more binding, comparable within an allelic series); with HOXB6 [4], 9.73 upbm affinity estimate (log intensity, higher = more binding, comparable within an allelic series); with HOXC9 [16], 12 upbm affinity estimate (log intensity, higher = more binding, comparable within an allelic series); with HOXC9 [14], 11.9 upbm affinity estimate (log intensity, higher = more binding, comparable within an allelic series); with HOXA4 [5], 13.8 upbm affinity estimate (log intensity, higher = more binding, comparable within an allelic series). Further, the binding signal with VAX1 was 13.3 upbm affinity estimate (log intensity, higher = more binding, comparable within an allelic series); in the assay with HOXC9 [17] it was 10.7 upbm affinity estimate (log intensity, higher = more binding, comparable within an allelic series); with HOXA2 [6] it was 10.7 upbm affinity estimate (log intensity, higher = more binding, comparable within an allelic series); with HOXA2 [8] it was 12.3 upbm affinity estimate (log intensity, higher = more binding, comparable within an allelic series); in the assay with HOXB6 [9] it was 11.7 upbm affinity estimate (log intensity, higher = more binding, comparable within an allelic series).

For GCAAGGGC, the binding signal with HOXA4 [2] was 9.8 upbm affinity estimate (log intensity, higher = more binding, comparable within an allelic series); with HOXA4 [5] it was 9.73 upbm affinity estimate (log intensity, higher = more binding, comparable within an allelic series).

Source of the values: paper PMC11006913.
